Assay outcomes as filed in PubChem.
Sm TGR inh – qHTS Assay for the Inhibitors of Schistosoma Mansoni Peroxiredoxins; Potency, µM (doses to about 114 µM), for inactives: at the top dose activity change, negative = inhibition, actives largely listed as inhibitors; Schistosoma mansoni thioredoxin glutathione reductase (TGR), Q962Y6; purified TGR, DTNB reduction, TNB absorbance 405 nm; AID 485364, 2010; actives 3% (n = 360,000); active = well fitted inhibition curve with a large enough effect; note: % is set by controls: 0 for no effect and ±100 for the full control effect; nearly all actives have a fitted effect of over 60% in size
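First, TGR (20 nM dispensed) and NADPH were mixed with compound. Second, a 15 min room-temperature incubation followed. Third, further NADPH and then DTNB were added to start the reaction. Finally, TNB absorbance was monitored kinetically.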
SARS PLP yeast – qHTS of Yeast-based Assay for SARS-CoV PLP. S. cerevisiae expressing SARS-CoV PLpro, growth rescue. Potency, µM (titrated, usually from 32.9 µM), for inactives: at the top dose activity, positive = growth rescue, actives largely listed as activators. actives 0.19% (n = 330,000); calls by dose curve; note: 0% is about no effect; nearly all actives have a fitted effect of over 55% in size
* marks the source's active call; other numbers are inactive results. An excerpt weighted towards active compounds, which were near 3% of everything screened. Potency is the fitted concentration of half-maximal effect.

Screening CCN1CCN(C(c2cccc(F)c2)c2c(O)cc(C)n(Cc3ccco3)c2=O)CC1 (centres undefined) returned Sm TGR inh 5µM*.
For CCC(C(=O)Nc1ccc(C)c(Cl)c1)n1c(=O)c(-c2ccccc2NC(C)=O)nc2ccccc21 (centres undefined) the results were Sm TGR inh -6%.
Cc1ccc(C)n1-c1ccc(C(=O)N/N=C/c2ccncc2)cc1 was read as Sm TGR inh 25µM* and SARS PLP yeast -9%.
Screening COc1cc(NS(=O)(=O)c2ccc(NC(=O)c3cccc(F)c3)cc2)nc(OC)n1 returned Sm TGR inh 12%.
For O=C1c2ccccc2NC(c2ccc(-c3ccc(C(F)(F)F)cc3)o2)N1O (centres undefined) the results were SARS PLP yeast 13%.
Screening COc1ccc(C(=O)NC(=S)NC(C)(C)C)cc1Br returned Sm TGR inh -32% and SARS PLP yeast inconclusive.
Screening COC(=O)C1=C(c2ccccc2)c2ccccc2S(=O)(=O)N1CC(=O)Nc1ccc(F)c(F)c1 returned Sm TGR inh -1%.
Screening Cc1ccc(S(=O)(=O)c2nc(S(C)(=O)=O)sc2N2CCC(C(N)=O)CC2)cc1 returned Sm TGR inh inconclusive and SARS PLP yeast -3%.
For N/C(=N\OC(=O)c1cccc(C(F)(F)F)c1)c1cnccn1 the results were Sm TGR inh -5% and SARS PLP yeast inconclusive.
For CCSC1=C(C#N)C(c2ccc(OC)c(OC)c2)CC(=O)N1 (centres undefined) the results were Sm TGR inh -1% and SARS PLP yeast 1%.
`Cc1ccc(NC(=O)CN(C)S(=O)(=O)c2cccc3nsnc23)c(C)c1` gave Sm TGR inh 4%.
CCCNC(=O)c1ccc2c(=O)c(O)c(C)[nH]c2c1 was read as Sm TGR inh inconclusive and SARS PLP yeast 29%.
For COc1ccc(-c2cc(CNC(=O)CCl)on2)cc1 the results were Sm TGR inh 35µM* and SARS PLP yeast 7%.
Screening CCS(=O)(=O)c1nc(S(=O)(=O)c2ccc(Cl)cc2)c(N2CCC3(CC2)OCCO3)s1 returned Sm TGR inh -1% and SARS PLP yeast 2%.
O=C(CCn1c(=O)oc2ccccc21)n1c(=O)oc2ccccc21 was read as Sm TGR inh 16µM* and SARS PLP yeast -3%.
CCCOc1cccc(C2c3c(oc4ccc(F)cc4c3=O)C(=O)N2Cc2ccc3c(c2)OCO3)c1 (centres undefined) was read as Sm TGR inh -5%.
Screening Cc1ccc(NNC(=O)c2cc(C(C)(C)C)nn2Cc2ccccc2)cc1 returned Sm TGR inh 45µM* and SARS PLP yeast -3%.
`CCOC(=O)C1CCN(C(c2ccc(SC)cc2)c2c(O)cc(C)n(Cc3ccco3)c2=O)CC1` (centres undefined) gave Sm TGR inh 5µM*.
`O=C(OC1CCOC1=O)c1ccc(CO)cc1` (centres undefined) gave Sm TGR inh 8% and SARS PLP yeast 11%.
Cc1ccc(C(=O)n2nc(C)c(S(=O)(=O)N3CCOCC3)c2C)cc1 was read as Sm TGR inh -12%.
C/C(=N\NC(N)=O)C1(C)CCCCC1 was read as Sm TGR inh 0% and SARS PLP yeast -9%.
Cc1ccc(C(=O)c2cn(Cc3ccccc3)c3nc(C)ccc3c2=O)cc1 was read as Sm TGR inh 9%.
CCn1c(SCC(=O)NCCc2ccccc2)nc2sc3c(c2c1=O)CCN(C)C3 was read as Sm TGR inh -3% and SARS PLP yeast -1%.
O=C1/C(=C/N(C(=O)c2ccco2)c2ccc(Br)cc2)Sc2ccccc21 was read as Sm TGR inh 13µM* and SARS PLP yeast -25%.
For CC(C)Oc1ccc(Cc2cnc(=S)[nH]c2N)cc1 the results were Sm TGR inh 71µM* and SARS PLP yeast 0%.
`CCOC(=O)Cc1csc(NC(=O)NC2(C(F)(F)F)Oc3ccc(Cl)cc3O2)n1` (centres undefined) gave Sm TGR inh inconclusive and SARS PLP yeast 3%.
`COc1ccc(CCNC(=O)c2cc(Sc3cccc(Cl)c3)nc3ccccc23)cc1OC` gave Sm TGR inh 2%.
For CCOC(=O)C1=C(CSc2nc(C)ccc2C#N)OC(N)=C(C#N)C1c1cccc(OC)c1OC (centres undefined) the results were Sm TGR inh 13µM* and SARS PLP yeast -21%.
Screening Cc1ccc(NC(=O)CCS(=O)(=O)c2cccc3nonc23)c(C)c1 returned Sm TGR inh 1%.
`C=CCn1c(SCC(C)=O)nc2scc(-c3ccc(C)o3)c2c1=O` gave Sm TGR inh 16µM*.
`COc1ccc(C(=O)NC(=S)NCc2ccco2)cc1Br` gave Sm TGR inh 50µM* and SARS PLP yeast 2%.
